# Hit rate of the full screen: of about 330,000 compounds, about 900 (0.27%) were called active. This excerpt belongs to a sample that is enriched for actives. Unmarked numbers belong to inactive results.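 Rule for the calls: active = inhibition above the campaign's mean inhibition across all tested compounds plus 3 SD (cut at about 9.9% in these data); inactive = the rest.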
# Assay: bacterial viability reduction in E. coli – absorbance, OD600, counter-screen for AddAB inhibitor project, primary screen (AID 449728);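 note: uninfected addAB+ strain grown without phage in ampicillin broth; 0% = DMSO wells and 100% = ciprofloxacin 0.95 µg/ml wells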
# Settings: E. coli V3065 growth, 18 h, at 11.9 µM, active compounds read high
row,Compound,inhibition
1,CCn1c(/C=C/c2ccc([N+](=O)[O-])o2)nc2ccccc2c1=O,21.6% (active)
2,O=S(=O)(Nc1ccc(-n2cnnn2)cc1)c1ccc(Cl)cc1,1.06%
3,O=C(NNC(=O)c1cc(S(=O)(=O)N2CCCCC2)ccc1Cl)c1ccccc1O,10.3% (active)
4,CCCC(=O)OCC(=O)Nc1cc(Cl)ccc1[N+](=O)[O-],0.59%
5,CCOc1ccc(OCCSc2nc3ccccc3n2CC(=O)O)cc1,-0.94%
6,CC1CC(C)CN(CCC(=O)Nc2ccc3c(c2)CCC3)C1 (centres undefined),1.48%
7,CCOC(=O)c1c(CC(C)C)csc1/N=C/C1=C(O)CCCC1=O,-1.62%
8,COc1ccc(C(=O)c2c3ccc([N+](=O)[O-])cc3[n+]([O-])n2CCCN)cc1,9.95% (active)
9,COC(=O)c1ccc(COC(=O)CNC(=O)c2cccc(OC)c2)o1,-0.35%
10,COc1ccc(Br)cc1/C=N/Nc1ccc(Cl)c(C(=O)O)c1,-3.01%
11,CCC1OC(c2ccc([N+](=O)[O-])cc2)=Nc2ccccc21 (centres undefined),-1.44%
12,CCn1cc(S(=O)(=O)c2cccc(C)c2)c(=O)c2cc(F)c(N3CCN(C)CC3)cc21,-4.05%
13,O=c1ccc2c(-c3ccccc3S(=O)(=O)O)c3ccc(O)c(O)c3oc-2c1O,20.2% (active)
14,C=CC1=C(C(=O)O)N2C(=O)[C@@H](NC(=O)/C(=N/OCC(=O)O)c3csc(N)n3)[C@H]2SC1,97.6% (active)
15,Cc1cnc(C(=O)OCC(=O)NCCCc2ccccc2)cn1,-0.78%
16,CC(NS(=O)(=O)c1ccc(Cl)cc1)C(=O)Nc1ccc2c(c1)OCCO2 (centres undefined),-2.14%
17,Cc1onc(NC(=O)c2ccc([N+](=O)[O-])o2)c1Br,6.74%
18,CC(=O)NN1C(=O)c2ccccc2NC1c1ccccc1 (centres undefined),0.86%
19,CCc1c(C)nc2ncnn2c1N1CCC(C(=O)NCc2ccc3c(c2)OCO3)CC1,-1.08%
20,O=C(CSc1ccccn1)N1CCN(S(=O)(=O)c2ccc(Cl)cc2)CC1,-1.3%
21,COC(=O)N/N=C/c1ccc(-c2ccc(Cl)c(Cl)c2)o1,0.17%
22,Cc1cc2c(cc1C)[n+](C)cn2CC(O)COCC1CC=CCC1 (centres undefined),-1.13%
23,O=C(OCC1O[C@@H](OC(=O)c2cc(O)c(O)c(O)c2)[C@@H](OC(=O)c2cc(O)c(O)c(O)c2)[C@@H](OC(=O)c2cc(O)c(O)c(O)c2)[C@@H]1OC(=O)c1cc(O)c(O)c(O)c1)c1cc(O)c(O)c(O)c1 (some centres undefined),23.6% (active)
24,O=C(Nc1cccnc1Cl)c1cc(-c2ccccc2O)on1,-1.11%

row,Compound,inhibition
1,O=C(CN1CCN(c2ccccn2)CC1)Nc1ccc(Br)cc1,2.27%
2,COc1c(N2CCN(C(=S)Nc3ccccc3F)C(C)C2)c(F)cc2c(=O)c(C(=O)O)cn(C3CC3)c12 (centres undefined),99% (active)
3,Cc1cccc(NC(=O)c2ccc([N+](=O)[O-])o2)c1,27.2% (active)
4,Nc1nonc1-n1nnc(C(=O)N/N=C/c2c[nH]c3ccccc23)c1-c1ccccc1,0%
5,CC(C)(C)N(Cc1ccccc1)C(=O)c1ccncc1,-2.63%
6,CCOc1ccccc1NC(=O)Cc1cccs1,1.04%
7,COC(=O)C1=C(C)N(C)C(=O)NC1c1ccc([N+](=O)[O-])o1 (centres undefined),0.52%
8,CCC1C(=O)NCCN1C(=O)c1ccc2nc(Cc3ccc(OC)cc3)oc2c1 (centres undefined),-0.08%
9,CN(C)CCn1c2c(c(SCC(=O)NCc3ccccc3)nc1=O)CCC2,-1.35%
10,COC(=O)CSc1nc2c(c(C3CC=CCC3)c1C#N)CCC2 (centres undefined),0.17%
11,CC(=O)c1c(Nc2ccccc2)sc(C(=O)c2ccccc2)c1C,1.73%
12,C=CCn1c(=O)c(C(=O)NCc2ccc3c(c2)OCO3)c(O)c2ccccc21,13.5% (active)
13,C=CCNC(=O)c1cc(-c2ccccc2O)on1,85.1% (active)
14,CCOC(=O)C1=C(C)N=C2c3ccccc3C(=O)C2C1c1ccc(Br)cc1 (centres undefined),0.42%
15,COc1ccc2c(C(=O)c3ccc(C)cc3)n(CCC(N)=O)[n+]([O-])c2c1,-1.03%
16,CCCCCCCCCCCC(=O)O,-2.17%
17,CCOC(=O)c1ccc(NC(=O)CSc2nnc(COc3ccccc3OC)n2C)cc1,2.63%
18,Oc1ccc(Br)cc1/C=N/Nc1ccccn1,9.57%
19,COc1cc(NC(=S)NCc2ccco2)c(OC)cc1Cl,-0.7%
20,Cc1c(C=O)c2ccccc2n1CC(=O)O,2.1%
21,CC1CCN(C(=O)Cn2cc(C(=O)c3ccco3)c3ccccc32)CC1,-0.18%
22,COc1ccc(NC(=O)c2ccccc2[N+](=O)[O-])cc1OC,-1.73%
23,CCCn1nc(Oc2nc(NC(C)C)nc(N(C)C)n2)ccc1=O,-1.48%
24,CCCCOC(=O)CCCc1ccc([N+](=O)[O-])cc1[N+](=O)[O-],0.76%

row,Compound,inhibition
1,CCCCCCNC(=O)CSc1nccn1Cc1ccccc1,-3.38%
2,COc1ccc([C@H]2CC(=O)C=C(/C=C/c3ccccc3)C2)cc1,-0.71%
3,CC(=O)Nc1ccc(NC(=O)COc2ccc(S(=O)(=O)NC(C)c3ccccc3)cc2)cc1 (centres undefined),2.38%
4,CN(C)CCCn1c(SCc2ccc(Cl)cc2)nnc1-c1ccncc1,-1.29%
5,COc1ccc(C(=O)NCC(=O)N/N=C/c2ccc([N+](=O)[O-])o2)cc1OC,5.52%
6,CCn1c(=O)c(C(=O)NCc2ccc3c(c2)OCO3)c(O)c2ccccc21,0.18%
7,COc1ccc(/C=C/C(=O)c2cc(Br)ccc(=O)c2O)cc1,10.9% (active)
8,O=c1c(-c2ccc(Cl)cc2)[n+]([O-])c2ccccc2n1OCc1nc2ccccc2[nH]1,0.49%
9,C=C1c2c(Cl)ccc(O)c2C(O)=C2C(=O)[C@]3(O)C(O)=C(C(N)=O)C(=O)[C@@H](N(C)C)[C@@H]3[C@@H](O)C12 (some centres undefined),103% (active)
10,Cc1ccc(CN2CCC(N3CCC(C(=O)NCC4CCCO4)CC3)CC2)o1 (centres undefined),-1.01%
11,COc1ccc(OC)c(CCNC(=O)c2nn(C)c3c2CS(=O)(=O)c2ccccc2-3)c1,0.84%
12,O=C(Cn1cc(C(=O)c2cccs2)c2ccccc21)NCc1cccs1,0.18%
13,CNC(=O)CN1C(=O)NC(c2ccccc2)(c2ccccc2)C1=O,1.95%
14,O=C(O)CCCC(=O)Nc1ccc(Oc2cccc(C(F)(F)F)c2)nc1,1.79%
15,Cc1ccc(SCc2c(C(=O)N/N=C/c3cccnc3)nnn2-c2nonc2N)cc1,1.61%
16,CC(C)C(C(=O)NCc1ccco1)N(CC1CCCO1)C(=O)CNS(=O)(=O)c1ccc(F)cc1 (centres undefined),0.85%
17,CS(=O)(=O)N(CC(=O)Nc1ccc(Cl)c(Cl)c1)C1CCCCC1,0.42%
18,CCOC(=O)c1nnn2c1nc(N1CCN(c3ccccc3)CC1)c1ccccc12,1.28%
19,COc1cc(NS(=O)(=O)c2ccc(NC(=O)c3ccc([N+](=O)[O-])cc3)cc2)ncn1,1.53%
20,Oc1cccc(/C=N/Nc2ccc(Cl)nn2)c1O,19.4% (active)
21,CCCc1nc(N)nc2c1C(=O)CC(C)(C)C2,0%
22,CC(=O)c1c(C)n([O-])c2ccccc2[n+]1=O,30.7% (active)
23,O=C(NCC1CCCO1)/C(=C/c1ccc(Cl)cc1)NC(=O)c1ccccc1 (centres undefined),0.6%
24,COC(=O)c1c(NC(=O)COC(=O)[C@@H](NS(=O)(=O)c2ccccc2)C(C)C)sc2c1CCC2,-2.57%

row,Compound,inhibition
1,O=C(/C=C/c1ccc([N+](=O)[O-])o1)NNC(=O)c1ccc(F)cc1,97.9% (active)
2,CCOc1ccccc1NC(=O)C12CC3CC(C1)CC(c1ccc(C)cc1)(C3)C2,26.6% (active)
3,COC(=O)C1=C(C)NC2=C(C(=O)c3ccccc32)C1c1ccc(-c2ccc(C(=O)O)cc2)o1 (centres undefined),1.44%
4,Cc1ccc(NC(=O)C(C)OC(=O)Cc2c[nH]c3ccccc23)cc1S(=O)(=O)N1CCOCC1 (centres undefined),-2.87%
5,O=C(CCC(=O)NNc1nc2ccccc2c2nc(-c3ccccc3)nn12)NCCCN1CCCC1=O,-1.57%
6,O=C(COC(=O)c1cc(S(=O)(=O)N2CCCCC2)ccc1Cl)NCc1ccco1,-0.84%
7,CC(C)[C@H](NC(=O)c1ccc(F)cc1)C(=O)OCC(=O)NC(=O)c1cccn1C,-1.29%
8,COc1ccc(C(=O)/C=C/c2cccnc2)c(OC)c1,-1.21%
9,C/[N+]([O-])=C\c1ccc([N+](=O)[O-])o1,15.4% (active)
10,CCn1c(=O)c([N+](=O)[O-])c(NCc2ccc3c(c2)OCO3)c2ccccc21,0.41%
11,CCCCN(CC)CCNC(=O)c1[nH]c(C)c(C(C)=O)c1C,-0.92%
12,COc1ccc(C(=O)CC(=O)C(=O)Nc2cc([N+](=O)[O-])ccc2OC)cc1,-2.64%
13,CN1CCN(C(c2cc3cc4c(cc3[nH]c2=O)OCCO4)c2nnnn2C2CCCC2)CC1 (centres undefined),0.75%
14,C=CCn1c(SCC(N)=O)nnc1-c1cc2c(s1)CCC(CC)C2 (centres undefined),1.3%
15,CN(Cc1ccco1)S(=O)(=O)c1nnc(NC(=O)c2ccccc2)s1,0%
16,CCOC(=O)N1CCN(Cc2nc3cc(NC(=O)CC)ccc3n2CC)CC1,-0.18%
17,O=C(O)c1cccc(NC(=S)N/N=C/c2c[nH]c3ccccc23)c1,0.08%
18,O=S(=O)(c1ccc(Br)cc1)n1ccc2ccccc21,0.82%
19,Cc1nnc(SCC2=C(C(=O)O)N3C(=O)C(NC(=O)Cn4nc(C)c(Cl)c4C)C3SC2)s1 (centres undefined),1.18%
20,CC1CC(C)CN(CCOc2cccc3ccccc23)C1 (centres undefined),0.17%
21,COc1cc(Cl)c(C)cc1NC(=O)COC(=O)c1cc(SC)ccc1Cl,-0.93%
22,Cc1ccc(CSCC2Nc3ccc(C(=O)N4CCN(c5ccc(F)cc5)CC4)cc3NC2=O)cc1 (centres undefined),-0.76%
